Screening results (PubChem)
In the library only some 3.6% were active in any assay of this set; here they are far more common.
mHTT CaM bind = mHTT-calmodulin interaction abrogation | AlphaScreen His-mHTT/GST-CaM binding, luminescence | inhibition, % at 15 µM | hit rate 3.6% among 190,000 | AID 1671202;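 further: 0% = both proteins with DMSO and 100% = one protein alone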
Pf apPOL inh = Pf-apPOL DNA polymerase inhibition | Recombinant Pf-apPOL, molecular beacon fluorescence, 1.5 h | inhibition, % at 10 µM | hit rate 0.25% among 210,000
Numbers without * were called inactive; i = inactive; nt = no result given. No stated cut-off is given here; in the data, active means inhibition above about 50%; inactive means the rest.

SMILES	mHTT CaM bind	Pf apPOL inh
O=C1C=CC(=O)N1c1ccc(Oc2cccc(Oc3ccc(N4C(=O)C=CC4=O)cc3)c2)cc1	91*	-6
CCc1ccc(NC(=O)C2CCN(c3cc(=O)n(C)c(=O)n3C)CC2)cc1	42	4
O=[N+]([O-])c1ccc(C2Nc3cc(Cl)cc(Cl)c3C3C=CCC32)cc1 (stereo not drawn)	60*	-5
Cc1ccc(C)c(S(=O)(=O)N2CCCC(C)(C(=O)NCc3ccc(F)cc3)C2)c1 (stereo not drawn)	61*	-2
COc1cc(OC)c2c(c1C(CCN1CCCC(C)C1)c1ccc(N(C)C)cc1)OC(=O)CC2c1ccc(N(C)C)cc1 (stereo not drawn)	100*	-4
Cc1ccc(NC(=O)NC2CCN(c3ccc(C)c(C)c3)C2=O)cc1 (stereo not drawn)	-13	1
CC(C)c1n[nH]c(=O)c2c1cnn2C(C)(C)C	-5	-13
O=c1[nH]c2ccc(Cl)cc2c(-c2ccccc2)c1N1CCOCC1	nt	-18
CC1CC[N+](C)(CC(O)COc2ccc(C34CC5CC(CC(C5)C3)C4)cc2)CC1 (stereo not drawn)	-9	-1
O=C(Nc1ccccc1)C1CC(=O)N(CCc2c[nH]c3ccc(Cl)cc23)C1 (stereo not drawn)	33	3
COc1ccc(OC)c(C2=NOC(C(=O)N3CCCCCC3)C2)c1 (stereo not drawn)	-1	-1
Cc1cccc(OCC(=O)O/N=C(\N)c2cccnc2)c1	i	-2
COc1cc(C(c2cc3c(cc2O)OCO3)N2CCOCC2)cc(OC)c1OC (stereo not drawn)	26	nt
O=C(Nc1ccc2ncnc(N3CCCCC3)c2c1)c1ccccc1F	55*	2
O=C(NCc1ccc(F)cc1)N1CCC2(CC1)Nc1ccccc1-n1cccc12	56*	-4
O=C(NCc1ccccc1F)c1cc2n(n1)C(C(F)(F)F)CC(c1ccco1)N2 (stereo not drawn)	-3	-3
COc1cc(/C=C(\C#N)c2nn(CCO)c(N)c2C#N)cc2c1OCO2	1	-4
Cc1cccc(NC(=O)C2=NN(c3ccccc3)C(=O)CC2)n1	-1	-4
CCN(CC)CCCNC(=O)CC1CCN(C(=O)c2ccc(C)cc2)CC1	6	-2
Cc1ccccc1-n1nc2c(c1NC(=O)c1ccco1)CSC2	38	-2
COc1cc(C=C2SC(=S)N(c3ccc(O)c(C(=O)O)c3)C2=O)cc(OC)c1OC	66*	-28
CCN(CC)c1ccc(/C=C2/C(=O)N(c3ccc(Cl)c(C(=O)O)c3)N=C2C)cc1	59*	-2
CCN1c2cc(C)ccc2-n2cccc2C12CCN(C(=O)Nc1ccccc1Cl)CC2	26	1
c1ccc(C(CNc2ncccn2)c2ccccc2)cc1	-4	-1
COc1ccc(Nc2ncc3c(n2)CCN(Cc2ccccc2OC)C3)c(OC)c1	45	-3
SMILES	mHTT CaM bind	Pf apPOL inh
CN1C(=O)/C(=N\OC(=O)c2ccccc2Br)c2ccccc21	i	2
Cc1ccc(C)c(-c2csc(Nc3ccc(F)cc3)n2)c1	48	1
CCCNC(=O)N1CCC2(CC1)Nc1cc(F)ccc1-n1cccc12	31	3
Cc1cccc(-c2nnc(C)c(N3CCc4ccccc4C3)n2)c1	100*	-1
Oc1ccccc1-c1cc(-c2cccc(Br)c2)n[nH]1	96*	-10
COCCn1c(=N)c(C(=O)NCc2ccccc2)cc2c(=O)n3ccccc3nc21	-2	4
C[C@H](c1ccccc1)N1C[C@H](COCc2ccccc2)Oc2cc(N3CCC[C@H]3CO)ccc2S1(=O)=O	-2	-7
CC(=O)N1CCc2ccc(C(=O)NC3CCCCC3)cc21	0	3
COc1ccc(-n2nc(C(=O)NCC(=O)Nc3cccc(C)n3)c3ccccc3c2=O)cc1Cl	6	0
COc1ccc(OC)c(C=C2Oc3c(ccc4c3CN(Cc3ccncc3)CO4)C2=O)c1	16	-5
O=C(c1cc2c(s1)CCC(C(=O)N1CCOCC1)C2)N1CCOCC1 (stereo not drawn)	-9	1
COc1ccccc1NC(=O)CSC1=NC2(CCCCC2)Nc2ccccc21	-70	2
O=C(Nc1nc(-c2ccccc2)cs1)c1ccncc1	8	-13
COc1ccc(OC)c(Nc2nc(CC(=O)NCc3ccc4c(c3)OCO4)cs2)c1	15	-4
Cc1cncn(CC(=O)Nc2ccccc2Cl)c1=O	-10	5
CN(CC(=O)NCCC1=CCCCC1)S(=O)(=O)c1ccc2[nH]c3c(c2c1)CCCC3	63*	-10
O=C(NCc1cc(-c2cccs2)on1)C1(c2cccs2)CCCC1	-14	-5
CC(C(=O)Nc1nc2c(s1)CCCC2)n1nc(-c2ccc(F)cc2)ccc1=O (stereo not drawn)	88*	-1
O=C1C=C(c2ccccc2)C(=O)C=C1Cl	nt	50*
CN1CCN(C(=O)c2cnc(-c3ccccc3)nc2N(C)Cc2ccccc2)CC1	68*	-8
O=[N+]([O-])c1ccc(OS(=O)(=O)c2ccc3ccccc3c2)c2ncccc12	100*	nt
CC(=O)c1ccc(-c2c([C@H]3[C@@H]4C=CCC[C@@]4(C)C(=O)N3Cc3ccccc3)ccc3ccccc23)cc1	101*	-5
O=C1Nc2ccccc2C1=Nc1ccc(C(=O)O)cc1	1	0
COc1cc2c(cc1OC)C(COc1ccccc1OC)N(C(C)=O)CC2 (stereo not drawn)	-7	0
O=C1C=CC(=O)C(c2cccc(C(F)(F)F)c2)=C1	74*	-2
SMILES	mHTT CaM bind	Pf apPOL inh
CC(=NCCCN1CCOCC1)c1c(-c2ccccc2)[nH]n(-c2nc3ccccc3s2)c1=O	51*	-3
O=C(NCC1CCN(Cc2ccco2)CC1)C(=O)Nc1ccc(F)c(Cl)c1	-5	-5
COc1ccc(NC(=O)C2CC(c3ccc(OC)c(OC)c3)=NO2)cc1OC (stereo not drawn)	30	-4
CN1CCC2(CC1)Oc1ccc(Cl)cc1C1CC(c3ccc(Cl)cc3)=NN12 (stereo not drawn)	24	nt
Cc1cccc(-n2ccnc2SCC(=O)Nc2ccc(Cl)c(Cl)c2)c1C	95*	-7
CCN(CC)C(=O)c1cc2c(n1C)CCN(Cc1cccc(C)c1)C2	50	-7
Cc1ccc(NC(=O)CSc2nc3c([nH]c4ccccc43)c(=O)n2C)cc1Cl	18	0
O=C(NCc1ccco1)N1CCCn2nc(-c3cccc(Cl)c3)cc2C1	40	-6
Cc1ccc(-c2nc3ccccc3s2)cc1NC(=O)c1ccc(F)cc1	-2	-5
O=C(c1nc(-c2cccs2)cs1)N1CCCC1	-8	-4
O=C(Nc1cccc2c1C(=O)NC2=O)c1ccc(Cl)s1	100*	1
CC1=NN(c2ccc(Cl)c(Cl)c2)C(=O)/C1=C/c1ccc(N(C)C)cc1	44	1
Cc1ccc(S(=O)(=O)N2CCC(=O)N([C@H](COCc3ccc(C(F)(F)F)cc3)C(C)C)CC2)cc1	30	-3
Cc1ccc(-c2cc(C(=O)Nc3cc(S(N)(=O)=O)ccc3C)c3ccccc3n2)c(C)c1	33	-5
COc1ccc(-c2n[nH]c(C)c2Oc2ccccc2)c(O)c1	32	-3
Cc1cc(NC(=O)CSc2ncnc3c2nnn3Cc2ccc(F)cc2)no1	-6	-5
CCC(=O)NC(c1ccc(C)cc1)c1ccc2cccnc2c1O (stereo not drawn)	100*	0
COc1ccc(-c2ccc(CN3C(C(C)C)C(=O)N(Cc4cn(CCC5OCCO5)nn4)CCS3(=O)=O)cc2)cc1OC (stereo not drawn)	49	8
C[C@H]1COc2cccc(N3CCN(Cc4ccccc4F)CC3)c2S(=O)(=O)N1	-14	-4
Cc1ccc(CNC(=O)C2CCN(c3cncnc3N3CCN(C)CC3)CC2)cc1	8	-3
CCN(CC)C(=O)Oc1ccc2c(-c3cc4cccc(OC)c4oc3=O)cc(=O)oc2c1	-2	-4
O=C1C(=O)N(Cc2ccc(F)cc2)c2ccccc21	45	0
CCN1C=C(Cc2ccccc2C)C2=C(C1)C(c1ccccc1C)C(C#N)=C(N)O2 (stereo not drawn)	64*	-5
O=C(On1c(-c2ccccc2)nc2ccccc2c1=O)c1ccco1	100*	-10
